Experimental data from PubChem BioAssay (NCATS).
Records with an inconclusive call do not appear. Where a call stands in place of a potency, no number is given. The source made the active and inactive calls. The call rests on the fitted dose curve; in most records, active means well fitted inhibition curve with a large enough effect; inconclusive means small, poorly fitted or top-dose-only effect; inactive means flat fitted curve, though single readings scatter.

Test system: CP250
Experiment: qHTS profiling for inhibitors of Plasmodium falciparum proliferation (AID 504749); further: nearly all actives have a fitted effect of over 60% in size
Conditions: P. falciparum in erythrocytes, SYBR Green DNA, 72 h; series mostly up to 28.7 µM
Method in brief: (§1)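 Three-day growth assay of blood-stage parasites in erythrocytes (0.3% parasitemia, 2.5% hematocrit) at 37 C, 5% CO2, quantified by SYBR Green DNA staining after overnight detergent lysis.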
Potency means the concentration at half of the fitted maximal effect.

SMILES | Potency
CCCCCCCCCCCC(=O)OCC(O)C1OCC(O)C1O (stereo not given) | inactive
C/C1=C2/[N-]C(C(CC(N)=O)[C@@]2(C)CCC(=O)NCC(C)OP(=O)([O-])O[C@H]2[C@@H](O)[C@@H](n3cnc4cc(C)c(C)cc43)O[C@@H]2CO)[C@]2(C)N=C(/C(C)=C3N=C(/C=C4N=C1C(CCC(N)=O)C\4(C)C)[C@@H](CCC(N)=O)[C@]\3(C)CC(N)=O)[C@@H](CCC(N)=O)[C@]2(C)CC(N)=O.CC(=O)O.[Co] (stereo not given in full) | inactive
CC1(C)OC[C@@H]2O[C@@]3(C(=O)O)OC(C)(C)O[C@@H]3[C@@H]2O1 | inactive
Cc1ccccc1N1C(=O)c2cc(N)ccc2N/C1=C\F | inactive
CCC(C(=O)O)C1OC(C(C)C(O)C(C)C(=O)C(CC)C2OC3(C=CC(O)C4(CCC(C)(C5CCC(O)(CC)C(C)O5)O4)O3)C(C)CC2C)C(C)CC1C (stereo not given) | 0.199 µM (active)
O=C1C(I)=CC(=C(c2cc(I)c(O)c(I)c2)c2ccccc2C(=O)O)C=C1I | inactive
NC(=O)NC(CCC(=O)O)C(=O)O (stereo not given) | inactive
COC1CC2CCC(C)[C@](O)(O2)C(=O)C(=O)N2CCCCC2C(=O)OC(C(C)CC2CCC(O)C(OC)C2)CC(=O)C(C)/C=C(/C)C(O)C(OC)C(=O)C(C)CC(C)C=CC=C/C=C\1C (stereo not given in full) | 3.16 µM (active)
CC(=O)OCC(=O)[C@@]1(O)CCC2C3C[C@H](C)C4=CC(=O)C=CC4(C)C3C(O)CC21C (stereo not given in full) | inactive
CN[C@H](C)CCC=C(C)C | 0.631 µM (active)
CC1(C)C2CC[C@]1(C)[C@@H](O)C2 | inactive
OCC1O[C@H](Oc2ccc(O)cc2)C(O)C(O)C1O (stereo not given in full) | inactive
Nc1nc(F)nc2c1ncn2[C@@H]1O[C@H](CO)[C@@H](O)[C@H]1O | inactive
CC1OC(OC2CCC3(C)C(CCC4C3CC(O)C3(C)C(C5=CC(=O)OC5)CCC43O)C2)CC(O)C1OC1CC(O)C(OC2CC(O)C(OC3OC(CO)C(O)C(O)C3O)C(C)O2)C(C)O1 (stereo not given) | inactive
CC1OC(OCC2OC(Oc3c(-c4ccc(OCCO)c(OCCO)c4)oc4cc(OCCO)cc(O)c4c3=O)C(O)C(O)C2O)[C@@H](O)C(O)C1O (stereo not given in full) | inactive

Test system: CP252
Experiment: as above
Conditions: P. falciparum in erythrocytes, SYBR Green DNA, 72 h; series mostly up to 28.7 µM
Method in brief: as §1

SMILES | Potency
CCCCCCCCCCCCCCCC(=O)OC[C@H](O)[C@H]1OC[C@@H](O)[C@@H]1O | inactive
CCCCC(=O)OCC(=O)[C@]1(O)Cc2c(O)c3c(c(O)c2[C@H](OC2CC(NC(=O)C(F)(F)F)C(O)C(C)O2)C1)C(=O)c1c(OC)cccc1C3=O (stereo not given in full) | 2.51 µM (active)
C[C@H]1OC(OC2C(O)[C@@H](O)C(OC3C(O)[C@@H](O)C(O)O[C@@H]3CO)O[C@@H]2CO)[C@H](O)C(O)C1N[C@H]1C=C(CO)[C@@H](O)[C@H](O)C1O (stereo not given in full) | inactive
CCN(CC)CC(=O)Nc1c(C)cc(C)cc1C | inactive
CC(=O)N[C@H]1[C@H](O[C@@H]2c3ccc(c(Cl)c3)Oc3cc4cc(c3O[C@@H]3O[C@H](CO)[C@@H](O)[C@H](O)C3C)Oc3ccc(cc3Cl)C[C@H]3NC(=O)[C@@H](N)c5ccc(O)c(c5)Oc5cc(O)cc(c5)[C@H](NC3=O)C(=O)N[C@H]4C(=O)N[C@H]3C(=O)N[C@@H]2C(=O)N[C@@H](C(=O)O)c2cc(O)cc(O[C@H]4O[C@H](CO)[C@@H](O)C(O)[C@@H]4O)c2-c2cc3ccc2O)O[C@H](CO)[C@@H](O)[C@@H]1O (stereo not given in full) | inactive
NC(=O)c1ncn(C2OC(CO)C(O)C2O)c1N (stereo not given) | inactive
C[C@H]1[C@@H](OC(=O)CCC(=O)O)OC2OC3(C)CC[C@H]4[C@H](C)CC[C@@H]1[C@@]24OO3 (stereo not given in full) | 0.005 µM (active)
CC1(Cn2ccnn2)[C@H](C(=O)O)N2C(=O)C[C@H]2S1(=O)=O (stereo not given in full) | inactive
CN(C)CC/C=C1\c2ccccc2COc2ccc(CC(=O)O)cc21 | inactive
CCCC(=O)O[C@]1(C(=O)COC(C)=O)CC[C@H]2C3C[C@H](F)C4=CC(=O)C=CC4(C)[C@@]3(F)[C@@H](O)CC21C (stereo not given in full) | inactive
OCCN1CC(O)C(O)C(O)C1CO (stereo not given) | inactive
COc1cc2c(cc1O)CCN[C@@]21CS[C@H]2c3c(OC(C)=O)c(C)c4c(c3C(COC1=O)N1C2C2c3c(cc(C)c(OC)c3O)CC([C@@H]1O)N2C)OCO4 (stereo not given in full) | 0.0025 µM (active)
CC(CCC(=O)O)C1CCC2C3C(=O)C[C@@H]4CC(=O)CC[C@@]4(C)C3CC(=O)[C@]12C (stereo not given in full) | inactive
C[n+]1c2cc(N)ccc2cc2ccc(N)cc21 | 0.794 µM (active)
O=C(OC[C@@H]1O[C@@](O)(COC(=O)c2cccnc2)[C@H](OC(=O)c2cccnc2)[C@H]1OC(=O)c1cccnc1)c1cccnc1 | inactive
O=[N+]([O-])O[C@H]1CO[C@H]2[C@@H]1OC[C@H]2O | inactive
COc1cccc(OC)c1C(=O)NC1C(=O)N2C1SC(C)(C)C2C(=O)O (stereo not given) | inactive
NC[C@@H]1O[C@H](OC2[C@@H](CO)O[C@@H](OC3[C@H](O)[C@H](N)C[C@H](N)[C@H]3OC3O[C@H](CO)[C@@H](O)[C@H](O)[C@@H]3N)[C@H]2O)C(N)[C@H](O)[C@@H]1O (stereo not given in full) | inactive
Cc1ccc(S(=O)(=O)NC(=O)NC(C)Cc2ccccc2)cc1 (stereo not given) | inactive
OCCOC[C@H]1O[C@H](OCCO)[C@H](OCCO)[C@@H](OCCO)[C@@H]1OCCO (tested in a mixture with another compound) | inactive

SMILES | Potency
C[S+](C)CC[C@H](N)C(=O)O | inactive
CC[C@@H]1/C=C(\C)C[C@H](C)C[C@H](OC)[C@H]2O[C@@](O)(C(=O)C(=O)N3CCCC[C@H]3C(=O)O[C@H](/C(C)=C/[C@@H]3CC[C@H](Cl)[C@H](OC)C3)[C@H](C)[C@@H](O)CC1=O)[C@H](C)C[C@@H]2OC | inactive
NC(=O)C1CC2(NC(=O)NC2=O)c2cc(F)ccc2O1 (stereo not given) | inactive
CN1[C@@H]2CC[C@@H]1CC(OC(=O)[C@H](CO)c1ccccc1)C2 (stereo not given in full) | inactive
CC[C@@]1(O)C[C@H](O[C@H]2C[C@@H](N(C)C)[C@@H](O[C@H]3C[C@@H](O)[C@@H](O[C@H]4CCC(=O)[C@@H](C)O4)[C@@H](C)O3)[C@@H](C)O2)c2c(cc3c(c2O)C(=O)c2c(O)cccc2C3=O)[C@H]1C(=O)OC | 0.224 µM (active)
CCCCCCCCCCCC(=O)OCC(O)C1OCC(O)C1O (stereo not given) | inactive
C/C1=C2/[N-]C(C(CC(N)=O)[C@@]2(C)CCC(=O)NCC(C)OP(=O)([O-])O[C@H]2[C@@H](O)[C@@H](n3cnc4cc(C)c(C)cc43)O[C@@H]2CO)[C@]2(C)N=C(/C(C)=C3N=C(/C=C4N=C1C(CCC(N)=O)C\4(C)C)[C@@H](CCC(N)=O)[C@]\3(C)CC(N)=O)[C@@H](CCC(N)=O)[C@]2(C)CC(N)=O.CC(=O)O.[Co] (stereo not given in full) | inactive
CC1(C)OC[C@@H]2O[C@@]3(C(=O)O)OC(C)(C)O[C@@H]3[C@@H]2O1 | inactive
Cc1ccccc1N1C(=O)c2cc(N)ccc2N/C1=C\F | inactive
CCC(C(=O)O)C1OC(C(C)C(O)C(C)C(=O)C(CC)C2OC3(C=CC(O)C4(CCC(C)(C5CCC(O)(CC)C(C)O5)O4)O3)C(C)CC2C)C(C)CC1C (stereo not given) | 0.141 µM (active)
O=C1C(I)=CC(=C(c2cc(I)c(O)c(I)c2)c2ccccc2C(=O)O)C=C1I | inactive
NC(=O)NC(CCC(=O)O)C(=O)O (stereo not given) | inactive
COC1CC2CCC(C)[C@](O)(O2)C(=O)C(=O)N2CCCCC2C(=O)OC(C(C)CC2CCC(O)C(OC)C2)CC(=O)C(C)/C=C(/C)C(O)C(OC)C(=O)C(C)CC(C)C=CC=C/C=C\1C (stereo not given in full) | 2.51 µM (active)
CC(=O)OCC(=O)[C@@]1(O)CCC2C3C[C@H](C)C4=CC(=O)C=CC4(C)C3C(O)CC21C (stereo not given in full) | inactive
CN[C@H](C)CCC=C(C)C | 0.355 µM (active)
CC1(C)C2CC[C@]1(C)[C@@H](O)C2 | inactive
OCC1O[C@H](Oc2ccc(O)cc2)C(O)C(O)C1O (stereo not given in full) | inactive
Nc1nc(F)nc2c1ncn2[C@@H]1O[C@H](CO)[C@@H](O)[C@H]1O | inactive
CC1OC(OC2CCC3(C)C(CCC4C3CC(O)C3(C)C(C5=CC(=O)OC5)CCC43O)C2)CC(O)C1OC1CC(O)C(OC2CC(O)C(OC3OC(CO)C(O)C(O)C3O)C(C)O2)C(C)O1 (stereo not given) | inactive
CC1OC(OCC2OC(Oc3c(-c4ccc(OCCO)c(OCCO)c4)oc4cc(OCCO)cc(O)c4c3=O)C(O)C(O)C2O)[C@@H](O)C(O)C1O (stereo not given in full) | inactive
